# Reference: PMC4336329 (PLoS ONE, 2015)
# About 2,200 (0.71%) of roughly 310,000 compounds showed an effect of 50% or more. The effect is printed as a negative number. For the sample, strong results were picked, then their nearest neighbours and some compounds at random.
# Biological target: human ether-à-go-go-related gene (hERG) potassium channel (human, UniProt Q12809)
# Assay: primary screen, population patch clamp on CHO cells stably expressing hERG; higher = less effect of the substance
# Sequence of human ether-à-go-go-related gene (hERG) potassium channel (Q12809 whole entry, looked up): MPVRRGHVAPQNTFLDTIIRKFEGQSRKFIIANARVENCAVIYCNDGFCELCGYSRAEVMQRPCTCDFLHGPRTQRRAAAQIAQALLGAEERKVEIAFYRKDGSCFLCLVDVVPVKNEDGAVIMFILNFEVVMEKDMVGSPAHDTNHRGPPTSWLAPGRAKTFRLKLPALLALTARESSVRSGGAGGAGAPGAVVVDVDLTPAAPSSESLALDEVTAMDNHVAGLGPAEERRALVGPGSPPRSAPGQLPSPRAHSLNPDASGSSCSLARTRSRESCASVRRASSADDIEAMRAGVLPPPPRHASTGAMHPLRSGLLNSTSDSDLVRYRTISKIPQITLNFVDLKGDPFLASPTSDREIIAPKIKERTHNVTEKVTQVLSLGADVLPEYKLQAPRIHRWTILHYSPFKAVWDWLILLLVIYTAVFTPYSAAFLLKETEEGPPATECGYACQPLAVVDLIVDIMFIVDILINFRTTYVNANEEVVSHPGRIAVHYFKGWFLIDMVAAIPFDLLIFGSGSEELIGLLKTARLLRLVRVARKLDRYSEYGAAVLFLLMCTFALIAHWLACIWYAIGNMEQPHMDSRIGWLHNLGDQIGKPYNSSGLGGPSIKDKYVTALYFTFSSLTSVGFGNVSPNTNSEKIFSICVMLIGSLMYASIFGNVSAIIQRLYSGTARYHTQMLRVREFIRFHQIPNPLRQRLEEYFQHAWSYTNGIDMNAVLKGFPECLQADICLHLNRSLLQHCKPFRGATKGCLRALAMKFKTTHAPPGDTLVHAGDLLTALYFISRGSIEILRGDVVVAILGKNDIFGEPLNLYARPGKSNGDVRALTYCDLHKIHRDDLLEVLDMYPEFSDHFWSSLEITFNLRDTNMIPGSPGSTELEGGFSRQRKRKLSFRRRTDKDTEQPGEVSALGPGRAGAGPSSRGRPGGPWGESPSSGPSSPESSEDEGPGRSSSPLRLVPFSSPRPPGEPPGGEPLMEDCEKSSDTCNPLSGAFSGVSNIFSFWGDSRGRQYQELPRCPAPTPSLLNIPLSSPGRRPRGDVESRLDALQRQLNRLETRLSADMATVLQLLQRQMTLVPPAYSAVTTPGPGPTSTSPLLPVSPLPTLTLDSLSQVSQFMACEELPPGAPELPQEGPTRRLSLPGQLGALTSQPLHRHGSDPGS
row,Compound,"hERG current change (%, negative = inhibition) at 1uM"
1,O=Cc1c(NCCc2ccc(F)cc2)c2ccccc2[nH]c1=O,4.06%
2,CCOC(=O)C1CCCN(C(=O)c2cc(-c3ccc(C)cc3)on2)C1 (centres unmarked),-59.7%
3,CCOc1ccccc1CN1CCN(Cc2cccc3nonc23)CC1CCO (centres unmarked),-50%
4,CCOC(=O)C1(CCOc2ccccc2)CCN(Cc2ccc(OC)c(COC)c2)CC1,-77.3%
5,CC(C)Cn1cc(C(=O)N2CCC3(CC2)OCCO3)c2c3ccccc3n(C)c2c1=O,-1.15%
6,COc1cc2c(cc1OC)[C@H](Cc1ccc(O)cc1)NCC2,10.8%
7,O=C(CCN1CCN(Cc2ccccc2)CC1)Nc1cccc(Cl)c1,-45%
8,CC1CCCC(NC(=O)CCCn2c(=S)[nH]c3ccccc3c2=O)C1C (centres unmarked),5.25%
9,CCCCCCCCCCOC(=O)Cn1c(COc2ccc(Cl)cc2)[n+](C)c2ccccc21.[Cl-],-79.1%
10,CCC(=O)N1CCN(CCN=CC2=C(O)CC(c3cccs3)CC2=O)CC1 (centres unmarked),9.17%
11,CCOC(=O)Cc1csc(NC(=O)CSc2nnnn2-c2ccc(C)c(C)c2)n1,10%
12,O=C(NCC1(N2CCCCC2)CCCCC1)C1CC(=O)N(c2ccc3c(c2)OCCO3)C1 (centres unmarked),14.3%
13,O=C(NCC1CCN(Cc2ccccc2Cl)CC1)Nc1ccccc1F,-6.32%
14,CCn1c(SCC(=O)Nc2ccccc2)nnc1-c1cccs1,-13.8%
15,COc1ccc(CN2CCN(Cc3ccc(C(F)(F)F)cc3)CC2)cc1.O=C(O)C(=O)O,-24.5%
16,COc1ccccc1Nc1nc(N)nc(CN2CCCCCC2)n1,-32.2%
17,Cc1c(C(=O)OCC(=O)Nc2ccc(C(N)=O)cc2)cccc1[N+](=O)[O-],11%
18,CC(=O)Nc1sc2c(c1C#N)CCC(C)C2 (centres unmarked),11.7%
19,Fc1cccc(Cl)c1Cn1nnc2c(N3CCC4(CC3)OCCO4)ncnc21,13.7%
20,COc1cccc(CNC(=O)CCC2CCCN(c3cc(C)nc(N(C)C)n3)C2)c1 (centres unmarked),-27.7%
21,CC(=O)N/C(=N/c1nc(C)cc(C)n1)Nc1ccc(C)cc1C,4.11%
22,COc1ccc2oc3cc(C)[n+]([O-])c(-c4ccc(Br)cc4)c3c2c1,4.46%

row,Compound,"hERG current change (%, negative = inhibition) at 1uM"
1,Cc1csc(NC(=O)CSc2nnc(-c3ccoc3C)n2Cc2ccco2)n1,-78.4%
2,C=CC(=O)NC(C)(C)CCN1CCOCC1,8.55%
3,COC(=O)C1=CNC=C(C(=O)OC)C1c1cccc(OC)c1,9.02%
4,N=c1c(C(=O)NCCN2CCOCC2)cc2c(=O)n3ccccc3nc2n1CCCN1CCOCC1,13.2%
5,COC(=O)c1ccc(N2CCCCC2)c(NS(=O)(=O)c2ccc(C)cc2)c1,12.6%
6,Cc1ccccc1OCC(O)Cn1c(=N)n(Cc2ccccc2)c2ccccc21.Cl (centres unmarked),-48.4%
7,CCCCCCCC[n+]1cccc2c3ccccc3ccc21.[I-],-92%
8,C/C(=N/NC(=O)c1ccc(O)cc1)c1cccc([N+](=O)[O-])c1,9.78%
9,CCN(CC(=O)Nc1c(F)cccc1F)C(=O)CSC(=S)N1CCCC1,6.34%
10,Cc1ccc(NCc2nnc(SCc3ccc(C#N)cc3)n2Cc2ccco2)c(C)c1,-54.9%
11,CC1CCCN(CCCNC(=O)c2cn(C)c3ccc(S(=O)(=O)N(C)C4CCCCC4)cc3c2=O)C1 (centres unmarked),-13.2%
12,CN1CCN(CCc2nc3cc(NC(=O)COc4ccc(Cl)cc4)ccc3n2C)CC1,-7.52%
13,CN1C(=O)C(Cc2cccs2)C(=O)N(C)C1=O,15.2%
14,COCCn1c(=O)c2c(nc3n2CC(C)CN3CCc2ccccc2)n(C)c1=O (centres unmarked),-9.39%
15,O=C(O)CN(Cc1ccco1)S(=O)(=O)c1ccc(F)cc1,11.9%
16,C=CCc1ccc(OCC(O)CN2CCN(Cc3ccccc3)CC2)c(OC)c1.Cl (centres unmarked),-10.6%
17,COc1ccc(NC(=O)NC2CC3CCCC(C2)N3Cc2ccccc2)cc1 (centres unmarked),-17.4%
18,COc1ccc(CCn2c(=N)c(C(=O)NC3CCCC3)cc3c(=O)n4ccccc4nc32)cc1OC,-46.9%
19,CCc1ccc(NC(=O)c2nc(S(=O)(=O)Cc3ccccc3)ncc2Cl)cc1,20.7%
20,COc1ccc(N2CCN(C(=O)c3cc(=O)c4cc(Cl)ccc4o3)CC2)cc1,-81.5%
21,COc1cccc(CNc2ccc([N+](=O)[O-])cc2C)c1,10.7%
22,CCN1CCN(c2nc3c(c(=O)[nH]c(=O)n3C)n2CCCc2ccccc2)CC1,-81.5%
